According to PubChem BioAssay (NCATS):
“And” between values parts separate entries of the source, which are not always exact repeats. Equal entries are not always repeated. Inconclusive results are not listed. The source made the active and inactive calls. Calls come from the whole dose curve; as a rule, active = well fitted curve in the direction sought with a large enough effect; inconclusive = small, poorly fitted or top-dose-only effect, or another doubt; inactive = no such curve, though single readings can be large; an effect the other way counts as inactive or inconclusive.

Experiments:
[1] = Viability qHTS for spleen associated tyrosine kinase inhibitor (SYKi) naive MV4-11 cells (AID 1963823); note: nearly all actives have a fitted effect of over 40% in size
How it was run: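 Cells: MV4-11, SYK inhibitor naive, 500 per well. Treatment: library compounds, 72 hr, 37 C, 5% CO2. Read-out: CellTiter-Glo luminescence after 10 min RT.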

[2] = Viability qHTS for spleen associated tyrosine kinase inhibitor (SYKi) drug resistant MV4-11 cells (AID 1963824); note: nearly all actives have a fitted effect of over 35% in size
How it was run: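 SYK inhibitor-resistant MV4-11 AML cells, 500 per well, added to predispensed compounds and incubated 72 hr at 37 C, 5% CO2. Viability measured by CellTiter-Glo luminescence after 10 min at room temperature.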

[3] = Quantitative highthroughput screen to assess conditional lethalithy of SEM cells grown in Human Plasma-Like Medium with dialyzed fetal bovine serum (HPLM+ds) (AID 1963882); note: nearly all actives have a fitted effect of over 35% in size; for Viability: series mostly up to about 46 µM
How it was run: (§1)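 Each medium arm—HPLM with 10% dialyzed FBS, or RPMI1640 with 5 mM glucose and 10% untreated or dialyzed FBS—was screened against an 11-point, 3-fold compound titration for 48 h at 37 °C, with CellTiter-Glo luminescence as endpoint.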

[4] = Quantitative highthroughput screen to assess conditional lethalithy of SEM cells grown in RPMI1640 with unreated serum (RPMI+s) (AID 1963883); note: nearly all actives have a fitted effect of over 35% in size;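 for Viability: 100% = DMSO wells and 0% = empty wells without cells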
How it was run: as §1

[5] = Quantitative highthroughput screen to assess conditional lethalithy of SEM cells grown in RPMI1640 with dialyzed fetal bovine serum (RPMI+ds) (AID 1963884); note: nearly all actives have a fitted effect of over 35% in size
How it was run: as §1

[6] = Cellular viability qHTS for adrenocortical cancer (ACC) cell line SW-13 (AID 1963989); conditions: SW-13 ACC cells viability, CellTiter-Glo, 48 h; activity (max response): active compounds read low; note: nearly all actives have a fitted effect of over 65% in size;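 for activity (max response): cells grown in serum-free medium with ITS supplement; % is set by controls: 0 for no effect and ±100 for the full control effect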
How it was run: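 SW-13 cells in ITS-supplemented serum-free DMEM were plated overnight, then exposed for 48 h at 37C to compound titrations (up to 46 uM final). Viability was read by CellTiter-Glo luminescence; four-parameter logistic fits gave IC50 and efficacy.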

[7] = Cellular viability qHTS for adrenocortical cancer (ACC) cell line NCI-H295R (AID 1963990); note: nearly all actives have a fitted effect of over 60% in size
How it was run: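 Luminescent ATP read-out (CellTiter-Glo, 20 min RT) after 48 h drug exposure of NCI-H295R cells; a titration up to 46 uM final. Data normalized to doxorubicin (100% inhibition) and DMSO (0%); 4-parameter fit gives IC50, max response.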

[8] = Quantitative highthroughput screen to assess conditional lethalithy of P12 Ichikawa cells grown in Human Plasma-Like Medium with dialyzed fetal bovine serum (HPLM+ds) (AID 1963879); conditions: Potency: viability; note: nearly all actives have a fitted effect of over 35% in size; for Viability: series mostly up to about 46 µM
How it was run: as §1

[9] = Quantitative highthroughput screen to assess conditional lethalithy of P12 Ichikawa cells grown in RPMI1640 with dialyzed fetal bovine serum (RPMI+ds) (AID 1963880); conditions: Potency: P12-Ichikawa viability; note: nearly all actives have a fitted effect of over 35% in size;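 for Viability: 100% = DMSO wells and 0% = empty wells on each plate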
How it was run: as §1

[10] = Quantitative highthroughput screen to assess conditional lethalithy of P12 Ichikawa cells grown in RPMI1640 with untreated serum (RPMI+s) (AID 1963881); conditions: Potency: viability; note: nearly all actives have a fitted effect of over 35% in size;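 for Viability: series mostly up to about 46 µM; 100% = DMSO wells and 0% = empty wells without cells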
How it was run: as §1
Potency is the fitted concentration of half-maximal effect.

CC1(C)CCC2=C(O1)c1ccccc1C(=O)C2=O
active: Potency [1] 8.33 µM | Potency [2] 7.42 µM | Potency [3] 26.4 µM | Potency [4] 26.4 µM | Potency [5] 18.7 µM | Potency [6] 15.8 µM | Potency [7] 8.91 µM

O=C(N[C@@H](c1ccccc1)[C@@H]1CCCCN1)c1cccc(C(F)(F)F)c1Cl
inactive: Potency [8]
active: Potency [1] 16.6 µM | Potency [2] 16.6 µM | Potency [6] 28.2 µM | Potency [7] 8.91 µM

COc1cc2ncnc(Nc3ccc(F)c(Cl)c3)c2cc1OCCCN1CCOCC1
active: Potency [1] 4.22 µM | Potency [2] 6.68 µM and 3.66 µM | Potency [3] 38.2 µM | Potency [4] 42.9 µM
inactive: Potency [9] | Potency [10] | Potency [7]

NC(=O)[C@H]1CCS[C@@H]2C[C@]3(CCCN3C(=O)Cc3ccc(NC(=O)COc4ccc(Cl)cc4Cl)cc3)C(=O)N12
active: Potency [1] 3.26 µM | Potency [2] 2.91 µM | Potency [9] 1.48 µM | Potency [10] 1.17 µM | Potency [5] 1.86 µM | Potency [7] 3.98 µM

Cc1cc(C(C)(C)C)c(O)c(C)c1CC1=NCCN1
active: Potency [8] 8.33 µM
inactive: Potency [1] | Potency [2] | Potency [7]

NC(=O)Nc1cc(-c2ccc(CN3CCOCC3)cc2)sc1C(N)=O
inactive: activity (max response) [6] -17.8%
active: Potency [1] 0.209 µM | Potency [2] 0.468 µM | Potency [9] 0.118 µM | Potency [3] 0.132 µM | Potency [4] 0.118 µM | Potency [5] 0.105 µM | Potency [7] 5.01 µM

C[C@@H]1CC(=O)NN=C1c1ccc(NN=C(C#N)C#N)cc1
active: Potency [1] 13.3 µM | Potency [2] 15 µM | Potency [3] 18.7 µM
inactive: activity (max response) [6] -17.4% and 2.94% and -32.7% | Potency [7]

Nc1ncnc2c1nc(Cl)n2[C@@H]1O[C@H](CO)[C@@H](O)[C@@H]1O
active: Potency [1] 2.35 µM | Potency [2] 2.95 µM | Potency [3] 11.8 µM | Potency [4] 14.8 µM | Potency [5] 8.33 µM

CC[C@H](CC#N)OC(=O)N[C@@H](C)c1cccc(NC(=O)Nc2ccc(-c3cnco3)c(OC)c2)c1
active: Potency [1] 326 nM and 263 nM | Potency [2] 231 nM and 263 nM | Potency [4] 2.09 µM

O=C(O)c1cn(C2CC2)c2cc(N3CCNCC3)c(F)cc2c1=O
active: Potency [3] 16.6 µM | Potency [5] 3.72 µM
inactive: Potency [1] | Potency [2] | Potency [7]

COC1=C(OC)C(=O)C(CCCCCCCCCCO)=C(C)C1=O
active: Potency [1] 10.6 µM | Potency [2] 10.6 µM and 13.2 µM | Potency [6] 4.11 µM and 25.1 µM | Potency [7] 2.91 µM and 5.01 µM
inactive: Potency [8] | Potency [3] | Potency [4]

CN1CCc2c(c3ccccc3n2Cc2ccc(C(=O)NO)cc2)C1
inactive: Potency [9]
active: Potency [1] 26.3 µM | Potency [2] 14.8 µM | Potency [10] 13.2 µM | Potency [3] 11.8 µM | Potency [7] 28.2 µM

CC(=O)Nc1nc(C)c(-c2ccc(Cl)c(S(=O)(=O)NCCO)c2)s1
active: Potency [1] 0.82 µM | Potency [2] 0.92 µM | Potency [3] 4.18 µM | Potency [4] 2.64 µM | Potency [5] 1.66 µM | Potency [6] 17.8 µM | Potency [7] 25.1 µM

Cc1ccc(C(N)=O)cc1Nc1nccc(-c2cn(C(C)C)c3cnccc23)n1
active: Potency [1] 0.0231 µM | Potency [2] 0.0517 µM | Potency [3] 3.32 µM | Potency [4] 3.72 µM | Potency [5] 2.09 µM | Potency [6] 8.91 µM | Potency [7] 12.6 µM

O=C(Nc1cccc(C(F)(F)F)c1)Nc1cc(S(=O)(=O)NC2CC2)ccc1-c1ccsc1
inactive: Potency [8]
active: Potency [1] 14.8 µM | Potency [2] 7.42 µM | Potency [7] 31.6 µM

COc1ccc(S(=O)(=O)Nc2cccnc2Nc2ccc(O)cc2)cc1
active: Potency [1] 0.934 µM | Potency [2] 0.833 µM | Potency [8] 3.32 µM | Potency [3] 2.35 µM | Potency [6] 3.16 µM

CCc1cccc(CC)c1NC(=O)N1Cc2[nH]nc(NC(=O)c3ccc(N4CCN(C)CC4)cc3)c2C1
active: Potency [1] 1.46 µM and 1.66 µM | Potency [2] 1.03 µM and 1.05 µM | Potency [8] 1.87 µM | Potency [3] 4.18 µM | Potency [5] 1.66 µM

Nc1ncnc2c1c(-c1cnc3[nH]ccc3c1)nn2C1CCCC1
active: Potency [1] 920 nM and 590 nM | Potency [2] 1.16 µM and 1.18 µM | Potency [9] 1.48 µM | Potency [3] 5.26 µM | Potency [4] 3.72 µM | Potency [5] 5.9 µM | Potency [6] 5.01 µM | Potency [7] 2.82 µM
